# Data reported in PubChem BioAssay AID1159580 (chemical genetic matrix, 2015).
# The campaign covered roughly 5,500 compounds. About 2,000 (36%) were called active. Roughly 18% stayed inconclusive and do not appear here. Some of the results follow. Unmarked numbers belong to inactive results. Cut-off read from the data, not from the text of the source: active = normalized growth mostly below about 0.91 (no sharp cut-off); inconclusive = no clear call, values can overlap the other calls; inactive = mostly above about 0.92.
# Test: chemical genetic growth profiling, strain panel (AID 1159580);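 note: tested at 20 µM; growth read once vehicle control cultures reached saturation at 30 °C; 1 = growth at the plate median or of vehicle wells; lower values mean less growth of the strain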
# Settings: growth OD
# [1] = S. cerevisiae deletion strains, locus YAL013W, strain DEP1, active compounds read low
# [2] = S. cerevisiae deletion strains, locus YDR150W, strain NUM1, active compounds read low
# [3] = S. cerevisiae deletion strains, locus YMR263W, strain SAP30, active compounds read low
# [4] = S. cerevisiae deletion strains, locus YMR307W, strain GAS1, active compounds read low
# [5] = S. cerevisiae deletion strains, locus YNL322C, strain KRE1, active compounds read low
# [6] = S. cerevisiae deletion strains, locus YBR229C, strain ROT2, active compounds read low
# [7] = S. cerevisiae deletion strains, locus YDL101C, strain DUN1, active compounds read low
# [8] = S. cerevisiae deletion strains, locus YEL061C, strain CIN8, active compounds read low
# [9] = S. cerevisiae deletion strains, locus YGR078C, strain PAC10, active compounds read low
# [10] = S. cerevisiae deletion strains, locus YHR030C, strain SLT2, active compounds read low
# [11] = S. cerevisiae deletion strains, locus YHR087W, strain rtc3, active compounds read low
# [12] = S. cerevisiae deletion strains, locus YJL187C, strain SWE1, active compounds read low
# [13] = S. cerevisiae deletion strains, locus YJR043C, strain POL32, active compounds read low
# [14] = S. cerevisiae deletion strains, locus YJR075W, strain HOC1, active compounds read low
# [15] = S. cerevisiae deletion strains, locus YLR039C, strain RIC1, active compounds read low
# [16] = S. cerevisiae deletion strains, locus YLR058C, strain SHM2 (second series), active compounds read low
# [17] = S. cerevisiae deletion strains, locus YLR085C, strain ARP6, active compounds read low
# [18] = S. cerevisiae deletion strains, locus YLR262C, strain YPT6, active compounds read low
# [19] = S. cerevisiae deletion strains, locus YML094W, strain GIM5, active compounds read low
# [20] = S. cerevisiae deletion strains, locus YMR219W, strain ESC1, active compounds read low
# [21] = S. cerevisiae deletion strains, locus YNL153C, strain GIM3, active compounds read low
# [22] = S. cerevisiae deletion strains, locus YNL298W, strain CLA4 (second series), active compounds read low
# [23] = S. cerevisiae deletion strains, locus YNR030W, strain Alg12, active compounds read low
# [24] = S. cerevisiae deletion strains, locus YPL055C, strain LGE1, active compounds read low
# [25] = S. cerevisiae deletion strains, locus YPL241C, strain CIN2, active compounds read low
# [26] = S. cerevisiae deletion strains, locus YPR135W, strain CTF4, active compounds read low
# [27] = S. cerevisiae strains, strain wild type, active compounds read low
smiles,measurement,setting,value
c1cc(CN2CCCCC2)cc(OCCCNc2nc3ccccc3s2)c1,normalized growth,[1],1
same,normalized growth,"S. cerevisiae deletion strains, locus YAL040C, strain CLN3, active compounds read low",0.908
same,normalized growth,"S. cerevisiae deletion strains, locus YCL061C, strain MRC1 (second series), active compounds read low",1.01
same,normalized growth,[2],1.02
same,normalized growth,"S. cerevisiae deletion strains, locus YDR363W, strain ESC2, active compounds read low",0.997
same,normalized growth,"S. cerevisiae deletion strains, locus YER002W, strain NOP16, active compounds read low",0.936
same,normalized growth,[3],1.01
same,normalized growth,[4],1.01
same,normalized growth,"S. cerevisiae deletion strains, locus YNL197C, strain WHI3, active compounds read low",1.04
same,normalized growth,"S. cerevisiae deletion strains, locus YNL224C, strain SQS1, active compounds read low",1.06
same,normalized growth,[5],0.992
same,normalized growth,"S. cerevisiae deletion strains, locus YOR083W, strain WHI5 (second series), active compounds read low",1.03
COc1cccc(NC(N)=S)c1,normalized growth,[1],1.02
same,normalized growth,[6],1.01
same,normalized growth,[7],1.02
same,normalized growth,[2],0.992
same,normalized growth,[8],1.01
same,normalized growth,[9],1.01
same,normalized growth,"S. cerevisiae deletion strains, locus YGR229C, strain SMI1, active compounds read low",0.993
same,normalized growth,[10],1.08
same,normalized growth,[11],0.997
same,normalized growth,[12],1.01
same,normalized growth,[13],1.01
same,normalized growth,[14],0.991
same,normalized growth,"S. cerevisiae deletion strains, locus YKL190W, strain CNB1, active compounds read low",0.985
same,normalized growth,[15],1.03
same,normalized growth,[16],1.03
same,normalized growth,[17],1.02
same,normalized growth,[18],1.05
same,normalized growth,[19],1
same,normalized growth,[20],1.01
same,normalized growth,[3],1.01
same,normalized growth,[21],0.998
same,normalized growth,[22],1.03
same,normalized growth,[5],0.995
same,normalized growth,[23],1.01
same,normalized growth,"S. cerevisiae deletion strains, locus YOL006C, strain TOP1, active compounds read low",1.05
same,normalized growth,[24],0.984
same,normalized growth,[25],0.964
same,normalized growth,[26],1.12
same,normalized growth,[27],0.993
COc1cccc(Nc2nc3ccccc3s2)c1,normalized growth,[1],0.728 (active)
same,normalized growth,[6],0.709 (active)
same,normalized growth,[7],0.724 (active)
same,normalized growth,[2],0.877
same,normalized growth,[8],0.533 (active)
same,normalized growth,[9],0.827 (active)
same,normalized growth,[10],0.112 (active)
same,normalized growth,[11],0.688 (active)
same,normalized growth,[12],0.682 (active)
same,normalized growth,[13],0.856 (active)
same,normalized growth,[14],0.711 (active)
same,normalized growth,[15],0.163 (active)
same,normalized growth,[16],0.914 (active)
same,normalized growth,[17],0.138 (active)
same,normalized growth,[18],0.187 (active)
same,normalized growth,[19],0.66 (active)
same,normalized growth,[20],0.804 (active)
same,normalized growth,[3],0.795 (active)
same,normalized growth,[4],0.208 (active)
same,normalized growth,[21],0.799 (active)
same,normalized growth,[22],0.421 (active)
same,normalized growth,[5],0.943 (active)
same,normalized growth,[23],0.575 (active)
same,normalized growth,[24],0.548 (active)
same,normalized growth,[25],0.485 (active)
same,normalized growth,[26],0.264 (active)
same,normalized growth,[27],0.598 (active)
